The values below come from article PMC7862700, “An all-to-all approach to the identification of sequence-specific readers for epigenetic DNA modifications on cytosine”.

Assay in all cases: DAPPL (digital affinity profiling via proximity ligation, sequencing); 10 mM Tris-HCl pH 7.5, 50 mM NaCl, 1 mM DTT, 4% glycerol, room temperature, 30 min; GST-TFs on glutathione beads, 16-mer random dsDNA library, 0.1% formaldehyde crosslink after washing; high values mean tight binding
Assay [1] has as its target T1, FEV (Homo sapiens, UniProt Q99581 1-238).
T1 sequence: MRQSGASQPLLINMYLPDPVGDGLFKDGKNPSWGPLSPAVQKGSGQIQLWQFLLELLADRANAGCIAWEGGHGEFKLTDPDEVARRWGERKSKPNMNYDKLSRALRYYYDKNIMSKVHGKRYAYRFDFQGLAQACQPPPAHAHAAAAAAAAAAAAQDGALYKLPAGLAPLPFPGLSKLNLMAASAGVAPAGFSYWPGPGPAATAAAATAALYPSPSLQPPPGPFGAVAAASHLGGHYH
To be noted: protein: recombinant; tags: N-terminal GST; dsDNA, one strand shown. The essentials:
(§1)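 Binding signal is given per hexamer as its read frequency for a factor divided by its frequency in the tag-only sample. GST-fused human transcription factors were expressed in yeast, captured on glutathione beads, barcoded with DNA and pooled with that sample, then incubated with 200 nmole of a 16-mer random double-stranded DNA library in Tris/NaCl/DTT/glycerol buffer for 30 min at room temperature. The pools were then washed, crosslinked, proximity-ligated, amplified by PCR and sequenced on an Illumina NextSeq500.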

The target of assay [2] is ETV5 (Homo sapiens, UniProt P41161 1-510). To be noted: protein: recombinant; tags: N-terminal GST; dsDNA, one strand shown. The essentials: as §1
Sequence of ETV5 (P41161 whole entry): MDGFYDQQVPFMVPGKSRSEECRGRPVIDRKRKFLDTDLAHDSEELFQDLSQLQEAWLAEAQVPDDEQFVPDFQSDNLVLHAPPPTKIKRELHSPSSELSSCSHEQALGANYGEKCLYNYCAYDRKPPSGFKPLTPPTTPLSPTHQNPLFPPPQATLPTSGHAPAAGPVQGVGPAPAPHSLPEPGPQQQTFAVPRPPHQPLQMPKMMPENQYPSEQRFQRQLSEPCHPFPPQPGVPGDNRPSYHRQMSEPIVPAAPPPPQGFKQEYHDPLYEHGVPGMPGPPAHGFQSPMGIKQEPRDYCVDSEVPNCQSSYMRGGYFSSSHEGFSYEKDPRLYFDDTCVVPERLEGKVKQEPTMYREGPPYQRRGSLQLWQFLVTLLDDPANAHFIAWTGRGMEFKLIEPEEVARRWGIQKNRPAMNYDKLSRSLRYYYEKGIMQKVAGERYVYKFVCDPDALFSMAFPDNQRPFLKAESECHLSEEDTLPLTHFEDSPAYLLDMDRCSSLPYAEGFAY
Assay [3] deals with HSF1 (Homo sapiens, UniProt Q00613 1-529). To be noted: protein: recombinant; tags: N-terminal GST; chain copies: 3; dsDNA, one strand shown. In short, it runs like this:
as §1

Assay [4] addresses T2, SPIC (Homo sapiens, UniProt Q8N5J4 1-248).
T2 sequence: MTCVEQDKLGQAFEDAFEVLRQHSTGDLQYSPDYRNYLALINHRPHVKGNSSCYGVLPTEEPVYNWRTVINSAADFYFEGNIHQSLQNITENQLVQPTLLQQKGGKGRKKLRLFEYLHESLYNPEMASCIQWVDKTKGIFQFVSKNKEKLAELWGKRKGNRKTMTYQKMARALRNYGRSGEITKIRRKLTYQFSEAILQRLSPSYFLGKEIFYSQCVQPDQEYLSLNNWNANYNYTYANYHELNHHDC
To be noted: protein: recombinant; tags: N-terminal GST; dsDNA, one strand shown. In short, it runs like this: as §1

Assay [5] has as its target ELF4 (Homo sapiens, UniProt Q99607 1-663). The note with it: protein: recombinant; tags: N-terminal GST; dsDNA, one strand shown. The essentials: as §1
Assay [6] concerns the target T3, ELK4 (Homo sapiens, UniProt P28324-2 1-405).
T3 sequence: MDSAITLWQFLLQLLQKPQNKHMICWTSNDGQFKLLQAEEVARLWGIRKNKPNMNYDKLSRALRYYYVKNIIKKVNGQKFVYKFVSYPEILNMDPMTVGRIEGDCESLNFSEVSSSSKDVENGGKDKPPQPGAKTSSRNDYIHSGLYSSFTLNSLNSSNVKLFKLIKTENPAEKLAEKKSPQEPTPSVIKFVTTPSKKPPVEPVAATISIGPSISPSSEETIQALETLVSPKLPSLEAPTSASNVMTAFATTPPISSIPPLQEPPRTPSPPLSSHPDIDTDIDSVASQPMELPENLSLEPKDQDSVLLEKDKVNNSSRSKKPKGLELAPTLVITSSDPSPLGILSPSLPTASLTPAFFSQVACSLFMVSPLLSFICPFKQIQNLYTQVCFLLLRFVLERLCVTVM
The note with it: protein: recombinant; tags: N-terminal GST; dsDNA, one strand shown. The essentials: as §1

Assay [7] has as its target T4, ETV2 (Homo sapiens, UniProt O00321 1-342).
T4 sequence: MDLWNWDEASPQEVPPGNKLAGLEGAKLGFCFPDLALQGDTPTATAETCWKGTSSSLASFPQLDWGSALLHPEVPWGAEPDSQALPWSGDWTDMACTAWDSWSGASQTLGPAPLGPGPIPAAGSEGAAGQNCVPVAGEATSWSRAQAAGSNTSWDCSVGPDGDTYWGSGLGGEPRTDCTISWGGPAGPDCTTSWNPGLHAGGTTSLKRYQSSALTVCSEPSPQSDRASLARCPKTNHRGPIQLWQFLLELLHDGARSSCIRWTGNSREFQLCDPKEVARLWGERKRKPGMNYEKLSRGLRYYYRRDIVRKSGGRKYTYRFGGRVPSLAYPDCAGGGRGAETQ
To be noted: protein: recombinant; tags: N-terminal GST; dsDNA, one strand shown. The essentials:
as §1

For assay [8], the target named is T5, ELF3 (Homo sapiens, UniProt P78545 1-371).
T5 sequence: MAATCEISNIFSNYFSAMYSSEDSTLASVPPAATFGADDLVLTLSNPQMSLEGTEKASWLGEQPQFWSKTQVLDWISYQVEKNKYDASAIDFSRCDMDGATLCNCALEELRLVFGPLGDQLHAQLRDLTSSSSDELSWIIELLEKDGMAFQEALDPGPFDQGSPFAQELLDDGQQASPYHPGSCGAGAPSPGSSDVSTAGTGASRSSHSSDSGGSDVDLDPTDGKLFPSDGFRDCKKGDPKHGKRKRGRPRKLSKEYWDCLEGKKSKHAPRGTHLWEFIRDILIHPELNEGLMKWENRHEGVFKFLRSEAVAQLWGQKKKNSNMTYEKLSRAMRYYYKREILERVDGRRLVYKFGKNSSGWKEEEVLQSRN
To be noted: protein: recombinant; tags: N-terminal GST; dsDNA, one strand shown. The essentials:
as §1

For assay [9], the target named is CRX (Homo sapiens, UniProt O43186 1-299). The note with it: protein: recombinant; tags: N-terminal GST; dsDNA, one strand shown. The essentials: as §1
Sequence of CRX (O43186 whole entry): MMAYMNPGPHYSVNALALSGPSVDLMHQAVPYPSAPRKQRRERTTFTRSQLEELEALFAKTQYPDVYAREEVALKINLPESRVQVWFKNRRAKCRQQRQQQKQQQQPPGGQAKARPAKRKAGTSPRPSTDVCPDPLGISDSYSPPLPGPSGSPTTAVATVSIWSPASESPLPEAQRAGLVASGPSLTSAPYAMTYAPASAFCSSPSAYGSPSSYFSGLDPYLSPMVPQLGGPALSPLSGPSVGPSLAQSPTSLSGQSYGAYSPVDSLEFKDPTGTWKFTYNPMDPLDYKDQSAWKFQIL
The target of assay [10] is ETV1 (Homo sapiens, UniProt P50549 1-477). To be noted: protein: recombinant; tags: N-terminal GST; dsDNA, one strand shown. In short, it runs like this:
as §1

The target of assay [11] is T6, ERF (Homo sapiens, UniProt P50548 1-548).
T6 sequence: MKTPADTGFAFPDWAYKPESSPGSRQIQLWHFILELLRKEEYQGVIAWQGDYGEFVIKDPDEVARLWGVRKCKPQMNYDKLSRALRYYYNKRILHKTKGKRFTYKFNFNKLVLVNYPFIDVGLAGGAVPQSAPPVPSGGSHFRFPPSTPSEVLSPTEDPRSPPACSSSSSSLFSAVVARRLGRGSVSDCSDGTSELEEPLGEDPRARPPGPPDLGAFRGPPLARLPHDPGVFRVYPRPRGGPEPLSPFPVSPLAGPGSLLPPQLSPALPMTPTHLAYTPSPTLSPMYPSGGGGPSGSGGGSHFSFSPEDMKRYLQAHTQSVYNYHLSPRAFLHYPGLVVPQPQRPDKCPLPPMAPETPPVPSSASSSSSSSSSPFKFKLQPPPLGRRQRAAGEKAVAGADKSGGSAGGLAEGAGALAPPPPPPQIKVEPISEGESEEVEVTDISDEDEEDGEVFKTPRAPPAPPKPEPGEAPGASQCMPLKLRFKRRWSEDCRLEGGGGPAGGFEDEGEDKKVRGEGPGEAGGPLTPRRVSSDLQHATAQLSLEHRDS
The note with it: protein: recombinant; tags: N-terminal GST; dsDNA, one strand shown. In short, it runs like this: as §1

Assay [12] addresses T7, ETV3L (Homo sapiens, UniProt Q6ZN32 1-361).
T7 sequence: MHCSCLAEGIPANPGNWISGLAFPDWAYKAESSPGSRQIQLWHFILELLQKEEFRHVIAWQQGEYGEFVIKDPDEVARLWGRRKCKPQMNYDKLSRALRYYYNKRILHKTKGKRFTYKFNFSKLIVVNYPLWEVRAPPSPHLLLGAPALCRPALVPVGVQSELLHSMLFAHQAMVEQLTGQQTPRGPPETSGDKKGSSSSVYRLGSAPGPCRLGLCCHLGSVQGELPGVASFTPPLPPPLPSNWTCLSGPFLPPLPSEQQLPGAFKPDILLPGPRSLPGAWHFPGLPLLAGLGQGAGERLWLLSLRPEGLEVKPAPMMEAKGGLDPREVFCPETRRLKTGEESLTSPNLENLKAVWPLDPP
The note with it: protein: recombinant; tags: N-terminal GST; dsDNA, one strand shown. In short, it runs like this: as §1

In assay [13] the target is T8, ETS2 (Homo sapiens, UniProt P15036 1-469).
T8 sequence: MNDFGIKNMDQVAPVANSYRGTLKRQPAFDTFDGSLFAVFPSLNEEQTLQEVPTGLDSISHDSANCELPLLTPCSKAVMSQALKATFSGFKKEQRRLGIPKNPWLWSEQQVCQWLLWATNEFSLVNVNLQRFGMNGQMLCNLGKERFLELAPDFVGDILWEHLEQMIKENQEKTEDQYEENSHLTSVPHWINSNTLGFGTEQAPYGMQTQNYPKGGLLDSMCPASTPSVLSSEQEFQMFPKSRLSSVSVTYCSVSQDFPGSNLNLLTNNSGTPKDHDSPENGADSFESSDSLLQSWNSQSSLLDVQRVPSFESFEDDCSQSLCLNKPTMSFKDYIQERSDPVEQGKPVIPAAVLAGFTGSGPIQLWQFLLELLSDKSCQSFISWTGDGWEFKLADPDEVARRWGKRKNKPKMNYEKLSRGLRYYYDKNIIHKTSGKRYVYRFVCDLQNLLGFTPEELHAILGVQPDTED
To be noted: protein: recombinant; tags: N-terminal GST; dsDNA, one strand shown. The essentials: as §1

Assay [14] concerns the target T9, SPDEF (Homo sapiens, UniProt O95238 1-335).
T9 sequence: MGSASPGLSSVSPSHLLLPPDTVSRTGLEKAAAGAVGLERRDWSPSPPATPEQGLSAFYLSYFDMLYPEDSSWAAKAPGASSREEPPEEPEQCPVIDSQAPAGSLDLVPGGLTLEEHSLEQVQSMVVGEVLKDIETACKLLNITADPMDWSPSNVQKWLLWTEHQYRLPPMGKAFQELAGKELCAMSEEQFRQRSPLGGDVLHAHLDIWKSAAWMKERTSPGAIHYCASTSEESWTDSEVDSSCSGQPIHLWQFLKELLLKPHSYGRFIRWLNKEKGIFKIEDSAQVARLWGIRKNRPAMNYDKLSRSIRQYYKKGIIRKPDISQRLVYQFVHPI
To be noted: protein: recombinant; tags: N-terminal GST; dsDNA, one strand shown. The essentials: as §1

The target of assay [15] is T10, ETV7 (Homo sapiens, UniProt Q9Y603 1-341).
T10 sequence: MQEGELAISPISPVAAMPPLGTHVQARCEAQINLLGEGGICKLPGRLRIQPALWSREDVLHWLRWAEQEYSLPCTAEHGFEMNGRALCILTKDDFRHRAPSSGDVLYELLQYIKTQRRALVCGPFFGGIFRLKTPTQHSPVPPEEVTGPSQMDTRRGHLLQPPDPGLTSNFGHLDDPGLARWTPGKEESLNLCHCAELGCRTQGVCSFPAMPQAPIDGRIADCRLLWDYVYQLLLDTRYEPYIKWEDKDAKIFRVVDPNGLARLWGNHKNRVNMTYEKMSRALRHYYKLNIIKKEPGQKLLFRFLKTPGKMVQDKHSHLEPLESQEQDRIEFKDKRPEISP
The note with it: protein: recombinant; tags: N-terminal GST; dsDNA, one strand shown. The essentials: as §1

The target of assay [16] is T11, ELF5 (Homo sapiens, UniProt Q9UKW6-2 1-255).
T11 sequence: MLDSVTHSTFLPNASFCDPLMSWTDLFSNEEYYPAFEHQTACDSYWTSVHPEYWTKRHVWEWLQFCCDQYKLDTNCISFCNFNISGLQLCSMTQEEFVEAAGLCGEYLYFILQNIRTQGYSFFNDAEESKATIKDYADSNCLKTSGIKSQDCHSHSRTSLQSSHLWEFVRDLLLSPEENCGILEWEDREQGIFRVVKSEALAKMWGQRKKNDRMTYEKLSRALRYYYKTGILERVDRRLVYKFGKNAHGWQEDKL
The note with it: protein: recombinant; tags: N-terminal GST; dsDNA, one strand shown. In short, it runs like this: as §1

Assay [17] has as its target T12, ETV3 (Homo sapiens, UniProt P41162-2 1-143).
T12 sequence: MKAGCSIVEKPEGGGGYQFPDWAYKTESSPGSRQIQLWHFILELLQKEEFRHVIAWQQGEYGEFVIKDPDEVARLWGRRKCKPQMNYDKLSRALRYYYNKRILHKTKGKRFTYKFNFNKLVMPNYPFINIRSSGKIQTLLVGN
The note with it: protein: recombinant; tags: N-terminal GST; dsDNA, one strand shown. In short, it runs like this:
as §1

Assay [18] has as its target ETV6 (Homo sapiens, UniProt P41212 1-452). The note with it: protein: recombinant; tags: N-terminal GST; dsDNA, one strand shown. The essentials:
as §1

Sequence of ELF4 (Q99607 whole entry): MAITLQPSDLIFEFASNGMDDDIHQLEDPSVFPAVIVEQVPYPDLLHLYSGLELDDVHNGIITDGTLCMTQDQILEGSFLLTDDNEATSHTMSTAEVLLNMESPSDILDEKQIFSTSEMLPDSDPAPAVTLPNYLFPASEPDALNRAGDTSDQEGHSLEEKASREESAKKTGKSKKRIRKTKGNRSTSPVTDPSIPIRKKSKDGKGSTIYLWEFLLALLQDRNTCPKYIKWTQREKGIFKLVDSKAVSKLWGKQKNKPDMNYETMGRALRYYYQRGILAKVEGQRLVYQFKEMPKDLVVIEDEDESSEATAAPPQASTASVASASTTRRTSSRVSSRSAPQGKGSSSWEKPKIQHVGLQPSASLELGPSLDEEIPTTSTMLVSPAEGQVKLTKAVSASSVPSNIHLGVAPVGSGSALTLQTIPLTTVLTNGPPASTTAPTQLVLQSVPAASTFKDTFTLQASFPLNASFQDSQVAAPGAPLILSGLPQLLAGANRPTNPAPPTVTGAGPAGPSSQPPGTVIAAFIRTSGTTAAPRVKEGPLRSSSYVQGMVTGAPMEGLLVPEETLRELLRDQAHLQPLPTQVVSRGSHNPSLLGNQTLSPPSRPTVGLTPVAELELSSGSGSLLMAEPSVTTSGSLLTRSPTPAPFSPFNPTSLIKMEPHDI
Sequence of ETV6 (P41212 whole entry): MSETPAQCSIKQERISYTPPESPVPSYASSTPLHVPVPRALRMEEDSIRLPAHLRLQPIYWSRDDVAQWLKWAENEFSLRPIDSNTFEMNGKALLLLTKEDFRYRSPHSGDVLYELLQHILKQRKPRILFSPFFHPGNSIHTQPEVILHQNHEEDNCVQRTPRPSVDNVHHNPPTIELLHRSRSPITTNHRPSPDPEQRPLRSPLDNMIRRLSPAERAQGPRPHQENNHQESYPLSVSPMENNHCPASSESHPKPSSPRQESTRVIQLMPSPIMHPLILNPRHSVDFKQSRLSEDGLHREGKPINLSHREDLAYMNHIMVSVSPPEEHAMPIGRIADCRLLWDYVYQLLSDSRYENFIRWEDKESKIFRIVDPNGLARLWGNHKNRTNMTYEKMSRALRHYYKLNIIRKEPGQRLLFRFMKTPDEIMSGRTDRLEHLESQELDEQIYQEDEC
Sequence of ETV1 (P50549 whole entry): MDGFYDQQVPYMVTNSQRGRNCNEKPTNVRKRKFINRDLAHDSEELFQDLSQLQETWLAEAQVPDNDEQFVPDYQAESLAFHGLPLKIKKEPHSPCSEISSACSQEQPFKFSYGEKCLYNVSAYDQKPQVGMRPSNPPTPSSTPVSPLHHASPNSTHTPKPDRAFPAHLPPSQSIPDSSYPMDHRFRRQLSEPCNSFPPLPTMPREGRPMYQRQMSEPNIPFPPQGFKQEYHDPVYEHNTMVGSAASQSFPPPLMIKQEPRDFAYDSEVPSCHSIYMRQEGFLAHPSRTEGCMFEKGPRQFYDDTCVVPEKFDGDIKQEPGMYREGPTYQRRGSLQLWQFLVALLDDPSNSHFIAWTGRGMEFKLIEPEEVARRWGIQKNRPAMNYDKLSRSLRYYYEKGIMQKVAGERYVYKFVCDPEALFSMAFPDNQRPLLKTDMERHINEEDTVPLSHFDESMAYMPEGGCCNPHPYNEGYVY
Sequence of HSF1 (Q00613 whole entry): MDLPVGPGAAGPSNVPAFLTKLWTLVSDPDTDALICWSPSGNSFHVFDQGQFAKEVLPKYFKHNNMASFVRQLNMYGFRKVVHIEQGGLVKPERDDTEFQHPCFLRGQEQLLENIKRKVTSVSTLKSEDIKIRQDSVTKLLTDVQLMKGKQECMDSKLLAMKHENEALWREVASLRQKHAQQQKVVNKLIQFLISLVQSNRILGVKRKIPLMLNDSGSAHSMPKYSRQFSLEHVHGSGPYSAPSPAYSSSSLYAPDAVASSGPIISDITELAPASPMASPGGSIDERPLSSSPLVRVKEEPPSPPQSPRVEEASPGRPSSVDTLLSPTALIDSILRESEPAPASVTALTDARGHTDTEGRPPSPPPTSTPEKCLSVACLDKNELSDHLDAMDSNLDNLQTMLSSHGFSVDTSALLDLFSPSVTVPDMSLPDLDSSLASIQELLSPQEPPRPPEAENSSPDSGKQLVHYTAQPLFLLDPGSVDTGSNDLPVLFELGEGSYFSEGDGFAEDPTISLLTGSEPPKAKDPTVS

Turning to TCTTTC, the binding signal was 1.39 fold enrichment (6-mer frequency, TF over GST control) in [1]; 1.36 fold enrichment (6-mer frequency, TF over GST control) in [2]; 1.82 fold enrichment (6-mer frequency, TF over GST control) in assay [3]; 1.31 fold enrichment (6-mer frequency, TF over GST control) in [4]; 1.32 fold enrichment (6-mer frequency, TF over GST control) in assay [5]; 1.46 fold enrichment (6-mer frequency, TF over GST control) in [6]. Further, the binding signal was 1.42 fold enrichment (6-mer frequency, TF over GST control) in assay [7]; 1.19 fold enrichment (6-mer frequency, TF over GST control) in assay [8]; 1.41 fold enrichment (6-mer frequency, TF over GST control) in assay [9]; 1.47 fold enrichment (6-mer frequency, TF over GST control) in assay [10]; 1.33 fold enrichment (6-mer frequency, TF over GST control) in assay [11]; 1.39 fold enrichment (6-mer frequency, TF over GST control) in assay [12]. Moreover, the binding signal in assay [13] is 1.43 fold enrichment (6-mer frequency, TF over GST control); in [14] it was 1.44 fold enrichment (6-mer frequency, TF over GST control); in [15] it was 1.27 fold enrichment (6-mer frequency, TF over GST control); in [16] it was 1.48 fold enrichment (6-mer frequency, TF over GST control); in assay [17] it was 1.44 fold enrichment (6-mer frequency, TF over GST control); in assay [18] it was 1.38 fold enrichment (6-mer frequency, TF over GST control).
